Z-score and composite z-score data for 11 molecules are collected here from PubChem BioAssay.

The source made the active and inactive calls.

Assay [1] can be described thus: optical density shifts of acrAB sulA E. coli – strain DRC41, OD650, 48 h, E. coli filamentation inducer project, primary screen (AID 1152).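 Further: E. coli MC1000 strain DRC41 lacking acrAB efflux pump and sulA.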 The conditions noted are these: higher = more signal, called active from +8 up or from −8 down.
The nature of assay [2]: probe aLefty1 binding on compound microarray – biochemical, small-molecule microarray, 635/667 nm fluorescence, primary screen (AID 1153).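 Further: score merges spot fluorescence with signal-to-noise ratio from the scanned slide images.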 The conditions noted are these: higher = more signal.
The nature of assay [3]: plasmodial surface anion channel blockers, osmotic lysis – cell-based, P. falciparum Indochina, OD700, 1 h, primary screen (AID 1154). The conditions noted are these: P. falciparum Indochina infected RBC osmotic lysis, higher = more signal, called active from +8 up or from −8 down.
A short description of assay [4]: plasmodial surface anion channel blockers, osmotic lysis – cell-based, P. falciparum Indochina, OD700, 2 h, primary screen (AID 1155).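 Further: lysis reports solute entry through the parasite surface anion channel PSAC.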 The conditions noted are these: P. falciparum Indochina infected erythrocytes, higher = more signal, called active from +8 up or from −8 down.
Assay [5] in a line: changes in parasitized red cell lysis, either direction – P. falciparum Indochina, OD700, 3 h, PSAC antagonist project, primary screen (AID 1156). To be noted: P. falciparum-infected erythrocytes, osmotic lysis, higher = more signal, called active from +8 up or from −8 down.
The nature of assay [6]: plasmodial surface anion channel blockers, osmotic lysis – cell-based, P. falciparum Indochina, OD700, 18 h, primary screen (AID 1157). To be noted: P. falciparum Indochina infected erythrocytes, osmotic lysis OD700, 18 h; higher = more signal, called active from +8 up or from −8 down.
Assay [7] in a line: S6 kinase pathway phospho-S6 level changes – cell-based, A549, cytoblot, luminescence, serum-stimulated, primary screen (AID 1158).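 Further: serum-stimulated A549 lung adenocarcinoma cells; signal is phosphorylated S6 detected by cytoblot immunostaining with HRP secondary.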 The conditions noted are these: 5 h, higher = more signal.
The target in assay [8] is NADPH oxidase 2 (Homo sapiens) (UniProt P04839). The experiment in a line: compounds shifting NOX2 Amplex Red fluorescence – cell-based, HEK293-NOX2, PMA-stimulated, NOX inhibitor project, primary screen (AID 1159). Further: test concentration not given here. To be noted: 45 min, higher = more signal, called active from +8 up or from −8 down.
The target in assay [9] is NADPH oxidase 4 (Homo sapiens) (UniProt Q9NPH5). The experiment in a line: compounds shifting NOX4 Amplex Red fluorescence – cell-based, HEK293-NOX4, tetracycline-induced, NOX inhibitor project, primary screen (AID 1160). To be noted: HEK293-NOX4, Amplex Red H2O2 fluorescence, 45 min; higher = more signal, called active from +8 up or from −8 down.
The target of assay [10] is NADPH oxidase 5 (Homo sapiens) (UniProt Q96PH1). The experiment in a line: compounds shifting NOX5 Amplex Red fluorescence – cell-based, HEK293-NOX5, NOX inhibitor project, primary screen (AID 1161). The conditions noted are these: HEK293-NOX5, ionomycin, 45 min, higher = more signal.
NADPH oxidase 5 (Homo sapiens), sequence (Q96PH1 whole entry, looked up): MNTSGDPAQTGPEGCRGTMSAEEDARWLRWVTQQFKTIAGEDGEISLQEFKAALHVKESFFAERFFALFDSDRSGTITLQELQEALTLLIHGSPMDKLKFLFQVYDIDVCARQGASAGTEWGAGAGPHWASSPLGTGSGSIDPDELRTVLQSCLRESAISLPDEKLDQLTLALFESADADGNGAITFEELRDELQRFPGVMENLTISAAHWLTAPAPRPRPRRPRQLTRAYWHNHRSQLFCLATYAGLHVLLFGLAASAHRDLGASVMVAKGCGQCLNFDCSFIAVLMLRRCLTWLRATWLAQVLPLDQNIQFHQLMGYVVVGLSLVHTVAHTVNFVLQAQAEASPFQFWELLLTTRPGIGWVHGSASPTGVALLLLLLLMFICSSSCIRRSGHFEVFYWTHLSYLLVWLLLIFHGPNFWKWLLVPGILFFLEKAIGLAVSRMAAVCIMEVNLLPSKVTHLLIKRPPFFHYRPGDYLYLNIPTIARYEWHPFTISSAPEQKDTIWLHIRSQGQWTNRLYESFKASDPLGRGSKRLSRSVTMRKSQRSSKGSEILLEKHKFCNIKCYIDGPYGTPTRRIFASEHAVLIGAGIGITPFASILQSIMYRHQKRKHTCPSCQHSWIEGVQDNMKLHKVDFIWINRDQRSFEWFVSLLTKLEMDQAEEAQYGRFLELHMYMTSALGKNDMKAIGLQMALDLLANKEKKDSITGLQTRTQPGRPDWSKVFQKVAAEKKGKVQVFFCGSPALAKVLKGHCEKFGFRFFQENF

NADPH oxidase 4 (Homo sapiens), sequence (Q9NPH5 whole entry, looked up): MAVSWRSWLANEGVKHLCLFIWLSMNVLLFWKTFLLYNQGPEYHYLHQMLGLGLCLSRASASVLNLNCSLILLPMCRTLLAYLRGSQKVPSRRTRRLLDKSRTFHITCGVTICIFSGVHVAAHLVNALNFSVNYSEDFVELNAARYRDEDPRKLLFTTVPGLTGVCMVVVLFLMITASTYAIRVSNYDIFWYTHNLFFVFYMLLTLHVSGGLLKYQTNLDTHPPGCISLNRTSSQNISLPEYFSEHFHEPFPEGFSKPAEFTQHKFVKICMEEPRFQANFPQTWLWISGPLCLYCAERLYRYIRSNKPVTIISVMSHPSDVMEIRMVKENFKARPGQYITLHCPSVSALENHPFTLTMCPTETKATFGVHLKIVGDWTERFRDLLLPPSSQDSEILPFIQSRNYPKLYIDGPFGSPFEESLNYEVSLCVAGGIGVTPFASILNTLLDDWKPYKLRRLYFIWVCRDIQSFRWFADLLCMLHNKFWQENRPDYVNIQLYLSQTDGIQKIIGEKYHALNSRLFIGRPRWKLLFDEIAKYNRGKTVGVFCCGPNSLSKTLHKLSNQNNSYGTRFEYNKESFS
NADPH oxidase 2 (Homo sapiens), sequence (P04839 whole entry, looked up): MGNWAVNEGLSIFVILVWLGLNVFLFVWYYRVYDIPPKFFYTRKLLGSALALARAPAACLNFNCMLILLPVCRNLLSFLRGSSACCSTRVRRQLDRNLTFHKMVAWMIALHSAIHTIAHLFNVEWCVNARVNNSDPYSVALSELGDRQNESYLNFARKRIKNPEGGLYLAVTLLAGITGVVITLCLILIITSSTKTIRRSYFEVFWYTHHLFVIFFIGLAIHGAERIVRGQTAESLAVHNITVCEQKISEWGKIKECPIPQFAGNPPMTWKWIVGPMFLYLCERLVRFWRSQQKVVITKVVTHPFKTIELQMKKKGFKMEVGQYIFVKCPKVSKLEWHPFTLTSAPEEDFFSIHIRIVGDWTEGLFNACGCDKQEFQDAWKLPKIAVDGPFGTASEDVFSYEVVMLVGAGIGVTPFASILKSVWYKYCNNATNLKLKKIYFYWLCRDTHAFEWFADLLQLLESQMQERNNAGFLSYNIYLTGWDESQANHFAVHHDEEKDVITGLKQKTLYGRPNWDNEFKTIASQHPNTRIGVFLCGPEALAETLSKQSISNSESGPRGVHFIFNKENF

Turning to `COc1ccc(NC(=O)O[C@H]2[C@H](OC(=O)Nc3ccccc3)[C@H](OC(=O)Nc3ccccc3)[C@@H](OC)O[C@@H]2CO)cc1`, the z-score is -1.37 (inactive) in assay [1]; 8.18 (active) in assay [3]; 1.26 (inactive) in assay [4]; -0.329 (inactive) in [5]; 0.889 (inactive) in [6]; 0.0488 in assay [7]. Also, the z-score in assay [8] was 0.824 (inactive); in [9], -0.11 (inactive); in assay [10], -0.922. The same molecule gave a composite z-score in assay [2] of 0.457.

Turning to `C[C@H]1NC(=O)[C@@]23C(=O)N[C@@H](Cc4ccccc4)C2[C@H](C)[C@@]2(C)O[C@H]2C3/C=C/C/C=C\CNC(=O)[C@H](Cc2ccccc2)NC1=O` (stereo not given in full), the z-score in assay [1] is -0.213 (inactive); in [3] it was 0.874 (inactive); in assay [4], 0.577 (inactive); in [5], 0.395 (inactive); in assay [6] it was 0.33 (inactive); in assay [7] it was -0.271. The z-score was 1.63 (inactive) in assay [8], -1.2 (inactive) in assay [9] and 0.201 in assay [10]. In [2], this molecule returned a composite z-score of -0.0378.

Regarding `CCCCCCc1nc(C2CC2)cc2c1[Si](C(C)C)(C(C)C)OC2`, the z-score in assay [1] was -0.611 (inactive); in assay [3], 0.834 (inactive); in assay [4], -0.225 (inactive); in assay [5], 0.981 (inactive); in assay [6], -1.13 (inactive); in assay [7], 0.259. For the same molecule, the z-score is -6.34 (inactive) in assay [8], -2.12 (inactive) in assay [9] and -4.98 in assay [10]. In [2], this molecule came in with a composite z-score of -0.0559.

Take `CCCCCCc1nc(C2CC2)cc2c1[Si](C(C)C)(C(C)C)O[C@H]2c1ccccc1`: the z-score was -1.27 (inactive) in [1]; 0.0479 (inactive) in [3]; -0.0357 (inactive) in [4]; 0.453 (inactive) in assay [5]; -0.11 (inactive) in [6]; -0.653 in [7]. The z-score in assay [8] is -3.31 (inactive); in assay [9] it was -0.00134 (inactive); in assay [10], -1.77. Besides, the composite z-score in assay [2] was -0.23.

Turning to `COc1cc2c(cc1OC)CN(C(=O)[C@@H]1[C@H]3C(=O)O[C@H](c4ccccc4)[C@H](c4ccccc4)N3[C@H](c3ccc(OCCO)cc3)[C@@]13C(=O)Nc1ccccc13)CC2`, the z-score in assay [1] is 0.547 (inactive); in [3], 5.29 (inactive); in [4], 2.11 (inactive); in [5], 1.06 (inactive); in assay [6], 0.956 (inactive); in assay [7], -0.0621. In addition, the z-score in assay [8] was 0.799 (inactive); in assay [9], 0.837 (inactive); in [10], 1.03. The composite z-score in assay [2] came out at 0.534.

With `C=C[C@@H](OC)[C@H](OC(=O)Nc1ccc(SC)cc1)c1ccc(O)c(F)c1`, the z-score was -1.51 (inactive) in [1]; 24.7 (active) in assay [3]; 7.57 (inactive) in assay [4]; 2.98 (inactive) in [5]; 1.31 (inactive) in [6]; -0.618 in assay [7]. For the same molecule, the z-score in assay [8] was -2.6 (inactive); in [9] it was -2.4 (inactive); in assay [10] it was -1.26. The composite z-score in [2] was found to be 0.44.

For `CCCC[C@@H]1C[C@H]1[C@@H](NC(=O)Cc1ccccc1)c1ccc(-c2ccccc2)cc1`, the z-score in [1] is -0.71 (inactive); in assay [3] it was 1.1 (inactive); in assay [4], 0.283 (inactive); in [5], 0.249 (inactive); in assay [6] it was 0.345 (inactive); in [7], 0.871. Also, the z-score in [8] was -1.35 (inactive); in assay [9], -0.123 (inactive); in assay [10], 1.09. In [2], this molecule showed a composite z-score of 0.369.

As to `CCOC(=O)C[C@H]1[C@H](OC(=O)c2cc3ccccc3oc2=O)[C@@H](NC(=O)Cc2ccc(OC)cc2)c2cc(OCCCO)ccc2N1C(=O)c1ccc2ccccc2n1`, the z-score in assay [1] was 0.96 (inactive); in [3], 9.52 (active); in assay [4], 0.85 (inactive); in assay [5], 0.785 (inactive); in assay [6], 0.305 (inactive); in assay [7], 0.336. For the same molecule, the z-score in [8] is 1.71 (inactive); in [9], 1.34 (inactive); in assay [10], 1.53. In [2], the composite z-score is -0.0046.

As to `C[N+](C)(C)CCCC[C@@H]1NC(=O)[C@H]2C[C@@H](C(=O)NCCCCCCN)[C@@H](c3ccc(O)cc3)N2C1=O`, the z-score in assay [1] was 0.429 (inactive); in assay [3] it was 0.625 (inactive); in assay [4], 0.328 (inactive); in assay [5] it was -2.08 (inactive); in [6], 0.326 (inactive); in assay [7], 0.191. The z-score in assay [8] is 0.00341 (inactive); in assay [9], -1.73 (inactive); in assay [10], 0.273. This molecule also came in with a composite z-score in [2] of 0.284.

Consider `OCCCC1=CC(c2ccc(CN3CCCC3)cc2)N(Cc2sc3ccccc3c2Cl)CC1` (stereo not given), for which the z-score is -1.6 (inactive) in assay [1]; 7.15 (inactive) in assay [3]; 1.29 (inactive) in assay [4]; 0.314 (inactive) in assay [5]; 1.19 (inactive) in assay [6]; -0.319 in [7]. Further, the results for the z-score in assay [8], in assay [9] and in [10] were -5.42 (inactive), -2.03 (inactive) and -2.27, respectively. The molecule further yielded a composite z-score in [2] of 0.527.

In the case of `[N-]=[N+]=NCc1ccccc1[C@H]1OC(c2ccc(OCCCO)cc2)=N[C@@]1(CCS(=O)(=O)c1ccccc1)C(=O)NCC(O)CO` (stereo not given in full), the z-score was -0.0559 (inactive) in assay [1]; 27.1 (active) in [3]; 21.1 (active) in assay [4]; 2.23 (inactive) in assay [5]; 2.78 (inactive) in assay [6]; 0.123 in [7]. Moreover, the results for the z-score in assay [8], in assay [9] and in assay [10] were 1.47 (inactive), 1.1 (inactive) and 1.64, respectively. Besides, the composite z-score in [2] stood at 0.675.
